High-throughput results from PubChem BioAssay.
MOR-DOR inv ag – inverse agonists of MOR-DOR heterodimerization, primary screen, cell-based, luminescence. Mu-type opioid receptor (Homo sapiens) + Delta-type opioid receptor (Homo sapiens), …. cell-based MOR-DOR heterodimer luminescence, inverse agonism. inhibition, % at 9.3 µM. actives 0.21% (n = 340,000). AID 504357, 2011; in the data active = inhibition above about 22%, passing the limit was not always enough;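 note: 0% = cells with DMSO and 100% = wells without cells with DMSO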
HTR5A inv ctr – HTR5A inverse agonists in luminescence cell assay, primary screen, counter-screen for OPRM1-OPRD1 heterodimer inverse agonist project, full-deck HTS | HTR5A cell line, inverse agonism | 5-hydroxytryptamine receptor 5A (Homo sapiens), P47898 | actives 0.083% (n = 340,000) | inhibition, % at 9.3 µM; in the data active = inhibition mostly above about 23%, no sharp cut-off; inactive = mostly below about 18%;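 note: 0% = cells with DMSO and 100% = no-cell wells with DMSO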
Target sequence (P47898 whole entry, looked up): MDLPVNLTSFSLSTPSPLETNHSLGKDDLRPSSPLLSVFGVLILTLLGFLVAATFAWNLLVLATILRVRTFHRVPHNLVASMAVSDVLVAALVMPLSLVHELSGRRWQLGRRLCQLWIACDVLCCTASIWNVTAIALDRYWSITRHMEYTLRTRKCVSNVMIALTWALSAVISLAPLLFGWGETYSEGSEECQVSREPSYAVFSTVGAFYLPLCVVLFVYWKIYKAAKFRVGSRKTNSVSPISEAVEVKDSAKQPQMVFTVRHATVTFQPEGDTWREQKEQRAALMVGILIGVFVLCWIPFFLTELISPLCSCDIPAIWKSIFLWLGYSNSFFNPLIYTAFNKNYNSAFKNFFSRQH
MOR-DOR ag-1 – agonists of OPRM1-OPRD1 heterodimerization, primary screen, cell-based, luminescence | cells | activation, % at 9.3 µM | actives 0.3% (n = 340,000) | AID 504326, 2011;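 note: 0% = vehicle-treated cells and 100% = reference agonist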
HTR5A ag – HTR5A agonists in luminescence cell assay, primary screen, counter-screen for OPRM1-OPRD1 heterodimer agonist project, full-deck HTS | actives 0.61% (n = 340,000) | 5-hydroxytryptamine receptor 5A (Homo sapiens), P47898 | AID 504692, 2011 | activation, % at 9.3 µM | cell-based; in the data active = activation mostly above about 9.5%, no sharp cut-off; inactive = mostly below about 7.6%;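 note: 0% = cells with vehicle only and 100% = reference agonist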
MOR-DOR ag-2 – OPRM1-OPRD1 heterodimerization promoters, counter-screen for HTR5A agonist project, cell-based, luminescence; shares compounds with HTR5A ag; U2OS counter-screen cells, complementation luminescence, 3 h; activation, % at 9.3 µM; actives 13% (n = 800)
HTR5A ag conf – HTR5A agonists, retest of hits, confirmation, cell-based, luminescence; shares compounds with HTR5A ag; HTR5A agonist cell assay; activation, % at 9.3 µM; actives 17% (n = 800); AID 504915, 2011; in the data active = activation above about 17%;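 note: 0% = cells with vehicle only and 100% = full reference agonist response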
* = called active by the depositor. Only some compounds are listed: those with a hit (about 1.1% of all), similar ones and a draw of the others. Cut-off read from the data, not from the text of the source, unless noted: active = activation above about 18%; inactive = the rest.

COc1ccc(CN(C(=O)CSc2nnc(-c3ccc(F)cc3)o2)c2ccc(F)cc2)cc1 was read as MOR-DOR inv ag -14, HTR5A inv ctr -18, MOR-DOR ag-1 3 and HTR5A ag 7.
O=C(CN1CCCCC1)n1c2ccccc2c2ccccc21 was read as MOR-DOR inv ag -12, HTR5A inv ctr -63, MOR-DOR ag-1 2, HTR5A ag 24*, MOR-DOR ag-2 13 and HTR5A ag conf 4.
CC(=O)Nc1ccc(S(=O)(=O)NCCc2c[nH]c3ccc(C)cc23)cc1 was read as MOR-DOR inv ag 1, HTR5A inv ctr -100, MOR-DOR ag-1 0, HTR5A ag 27*, MOR-DOR ag-2 60* and HTR5A ag conf 2.
CC(C)c1ccc(-c2nnn(CCC#N)n2)cc1 was read as MOR-DOR inv ag 16, HTR5A inv ctr -1, MOR-DOR ag-1 -3 and HTR5A ag 0.
`COc1ccc(C2=NOC(Cn3nc(C(=O)NCc4ccco4)cc3-c3ccccc3)C2)cc1` (configuration not stated) gave MOR-DOR inv ag 6, HTR5A inv ctr -5, MOR-DOR ag-1 -1 and HTR5A ag -1.
For COc1ccc(N(CC(=O)NCCSc2ccccn2)S(=O)(=O)c2ccccc2)c(OC)c1 the results were MOR-DOR inv ag -31, HTR5A inv ctr -58, MOR-DOR ag-1 4, HTR5A ag 19*, MOR-DOR ag-2 0 and HTR5A ag conf 21*.
For O=[N+]([O-])c1ccc(C(O)CN2CCN(C/C=C/c3ccccc3)CC2)cc1 (configuration not stated) the results were MOR-DOR inv ag 16, HTR5A inv ctr -5, MOR-DOR ag-1 -3 and HTR5A ag 1.
`Cc1cccc(NC(=S)N(CCN(C)C)C(C)c2cccnc2)c1` (configuration not stated) gave MOR-DOR inv ag 3, HTR5A inv ctr 24, MOR-DOR ag-1 -1 and HTR5A ag -3.
Screening Cc1cccc(C)c1NC(=O)CNC(=O)c1ccc2ccccc2n1 returned MOR-DOR inv ag -8, HTR5A inv ctr 9, MOR-DOR ag-1 2 and HTR5A ag -3.
Screening CN(C(=O)c1cccc(NC(=O)Cc2ccc(NC(=O)C3CCCN(C(=O)CCc4ccccc4)C3)cc2)c1)C1CCC1 (configuration not stated) returned MOR-DOR inv ag -20, HTR5A inv ctr -77, MOR-DOR ag-1 4, HTR5A ag 20*, MOR-DOR ag-2 5 and HTR5A ag conf 5.
CN(CC(=O)Nc1ccc(F)cc1)C(=O)C1Cc2ccccc2CN1S(C)(=O)=O (configuration not stated) was read as MOR-DOR inv ag 17, HTR5A inv ctr 11, MOR-DOR ag-1 -3 and HTR5A ag -4.
COc1ccc(NC(=O)CN(C)C(=O)C2CC(=O)N(c3cccc4ccccc34)C2)cc1 (configuration not stated) was read as MOR-DOR inv ag -3, HTR5A inv ctr -40, MOR-DOR ag-1 1, HTR5A ag 16*, MOR-DOR ag-2 0 and HTR5A ag conf -2.
For N/C(=N\OC(=O)c1ccc(Cl)cc1[N+](=O)[O-])c1ccccn1 the results were MOR-DOR inv ag -54, HTR5A inv ctr -2, MOR-DOR ag-1 11, HTR5A ag 26*, MOR-DOR ag-2 0 and HTR5A ag conf -6.
`COc1ccc(-c2cc(-c3c(O)c(OC)c4occc4c3OC)[nH]n2)cc1` gave MOR-DOR inv ag -51, HTR5A inv ctr -39, MOR-DOR ag-1 10, HTR5A ag 15*, MOR-DOR ag-2 -1 and HTR5A ag conf 1.
Screening Cc1cc(C)nc(SCC(=O)N/N=C\c2sccc2C)n1 returned MOR-DOR inv ag 1, HTR5A inv ctr -48, MOR-DOR ag-1 0, HTR5A ag 22*, MOR-DOR ag-2 2 and HTR5A ag conf 22*.
Cc1cc(C(=O)Cn2c(CO)nc3ccccc32)c(C)n1C was read as MOR-DOR inv ag 18, HTR5A inv ctr -22, MOR-DOR ag-1 -4 and HTR5A ag 7.
`COc1cccc(C2CC(=O)Nc3cc4c(cc32)CCC4)c1` (configuration not stated) gave MOR-DOR inv ag 1, HTR5A inv ctr -42, MOR-DOR ag-1 0, HTR5A ag 15*, MOR-DOR ag-2 54* and HTR5A ag conf -1.
`C/C(=N/NC(=O)CNc1ccc(C)cc1)c1ccc(Br)s1` gave MOR-DOR inv ag -1, HTR5A inv ctr -51, MOR-DOR ag-1 0, HTR5A ag 24*, MOR-DOR ag-2 1 and HTR5A ag conf 38*.
Screening Cc1ccc(NC(=O)C2C3C=CC4(O3)C2C(=O)N(CCCN2CCCC2)C4C(=O)NC2CCCCC2)cc1Cl (configuration not stated) returned MOR-DOR inv ag -1, HTR5A inv ctr 2, MOR-DOR ag-1 0 and HTR5A ag -1.
CC(C)(C)NC(=O)NC(=O)COC(=O)COc1ccc2c(c1)CCC2 was read as MOR-DOR inv ag -36, HTR5A inv ctr -54, MOR-DOR ag-1 6, HTR5A ag 20*, MOR-DOR ag-2 10 and HTR5A ag conf 4.
`Clc1ccc(CNc2ncnc3[nH]ncc23)cc1Cl` gave MOR-DOR inv ag -11, HTR5A inv ctr 9, MOR-DOR ag-1 2 and HTR5A ag -2.
COc1ccc(OCc2n(CC(=O)OC3CC(C)CCC3C(C)C)c3ccccc3[n+]2C)cc1 (configuration not stated) was read as MOR-DOR inv ag -17, HTR5A inv ctr -58, MOR-DOR ag-1 3, HTR5A ag 21*, MOR-DOR ag-2 4 and HTR5A ag conf 7.
COc1ccc2c(c1)[nH]c1c(=O)n(N)cnc12 was read as MOR-DOR inv ag 2, HTR5A inv ctr -22, MOR-DOR ag-1 0 and HTR5A ag 0.
COc1cccc(C2N(Cc3ccccc3)C(=O)C2(F)F)c1OC (configuration not stated) was read as MOR-DOR inv ag -3, HTR5A inv ctr -46, MOR-DOR ag-1 1, HTR5A ag 16*, MOR-DOR ag-2 2 and HTR5A ag conf -5.
Screening O=C(NCCc1c[nH]c2ccccc12)C(=O)Nc1cc2c3c(c1)CC(=O)N3CCC2 returned MOR-DOR inv ag 1, HTR5A inv ctr -39, MOR-DOR ag-1 0, HTR5A ag 16*, MOR-DOR ag-2 31* and HTR5A ag conf 13.
`O=S(=O)(NN=C1CCCCC1)c1ccccc1` gave MOR-DOR inv ag 7, HTR5A inv ctr -18, MOR-DOR ag-1 -1 and HTR5A ag 4.
COc1cc(C(=O)NNC(=O)COc2ccc(C)cc2)ccc1OCC(=O)N1CCOCC1 was read as MOR-DOR inv ag 10, HTR5A inv ctr 5, MOR-DOR ag-1 -3 and HTR5A ag -2.
For C/C(=N\NC(=S)NCc1ccccc1)c1ccc(Br)cc1 the results were MOR-DOR inv ag -22, HTR5A inv ctr -2, MOR-DOR ag-1 5 and HTR5A ag 1.
For COc1cccc2cc(C(=O)N3CCc4ccccc43)c(=O)oc12 the results were MOR-DOR inv ag 19, HTR5A inv ctr 14, MOR-DOR ag-1 -4 and HTR5A ag -2.
